These results are taken from PubChem BioAssay (NCATS).

Results filed as inconclusive are left out. Activity calls are given as the source filed them.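 Rule for the calls, unless noted: active = compounds whose dose series gives a full or clear partial fitted curve of increased nuclear translocation; inconclusive = weak partial curve or effect only at the top dose; inactive = no dose-dependent translocation response.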

Test system in one test: not listed separately
As to the kind of experiment: Stat Signaling Pathway (AID 446; active = well fitted curve in either direction with a large enough effect, not every such curve was filed as active;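 note: ME-180 cervical cancer cells given 40 pM IL-6 alongside compound; SIE-controlled beta-lactamase reporter measured as 460/530 nm FRET emission ratio; % is set by controls: 0 for no effect and ±100 for the full control effect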). The conditions noted are these: ME-180 (cervical carcinoma) SIE beta-lactamase reporter, IL-6 stimulated, 5 h; at 17.2 µM (top of the series) unless noted. In outline:
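Normalization used AC90 stimulation (300 pM IL-6) and AC90 inhibition (125 nM pan-JAK inhibitor at 40 pM IL-6). The underlying signal is SIE-driven beta-lactamase in ME-180 cells after 5 h IL-6 exposure with compound.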
In the case of `CCCCSc1nnc(-c2ccc(NC(C)=O)cc2)n1C`, the activity, negative = inhibition is 0.987% (inactive).

`S=c1[nH]nc(-c2ccco2)n1Cc1ccccc1`: the activity, negative = inhibition was 21.7% (inactive).

For the compound `CCCC(C)n1[nH]c(=O)cc1N` (stereo not given), the activity, negative = inhibition is 3.57% (inactive).

In the case of `CC(=O)N/C(=N/c1nc(C)cc(C)n1)Nc1ccc(NC(C)=O)cc1`, the activity, negative = inhibition was -1.02% (inactive).

For `CC(NC(=O)Nc1nnc(C(F)(F)F)s1)(C(F)(F)F)C(F)(F)F`, the activity, negative = inhibition was 0.617% (inactive).

As for `Cc1cc(C)nc(NC2=NCC(=O)N2c2cccc(Cl)c2)n1`, the activity, negative = inhibition is 0.214% (inactive).

Consider `COc1cc(C2C(C(C)=O)=C(O)C(=O)N2c2ccc(Br)cn2)ccc1O` (stereo not given), for which the activity, negative = inhibition is -8.75% (inactive).

For `CCn1c(SCC(=O)NCc2ccco2)nnc1-c1ccc(N)cc1`, the activity, negative = inhibition is -0.962% (inactive).

In the case of `Cc1cccc(-c2nnc3n2N=C(c2ccc(Br)cc2)CS3)c1`, the activity, negative = inhibition is 7.64% (inactive).

As for `C=CCn1c(SCC(=O)c2ccccc2)nnc1-c1ccc2c(c1)OCO2`, the activity, negative = inhibition was -9.25% (inactive).

On to `NC(=O)C1CCN(C2OC(=O)c3ccccc32)CC1` (stereo not given), for which the activity, negative = inhibition is 10.3% (inactive).

For `CCOC(=O)NC(Nc1cc(C)on1)(C(F)(F)F)C(F)(F)F`, the activity, negative = inhibition is 12.3% (inactive).

As to `CCc1nc(NCC(C)C)c(C#N)c2c1COC(C)(C)C2`, the activity, negative = inhibition was 1.74% (inactive).

For the compound `CC1CCN(c2ncnc3c2cnn3Cc2ccc(Cl)cc2)CC1`, the activity, negative = inhibition is -11.4% (inactive).

On to `CCOc1ccccc1C(=O)NCCCCCC(=O)O`, for which the activity, negative = inhibition is 6.07% (inactive).

With `O=C(O)c1cnn2c(C(F)(F)F)cc(-c3ccco3)nc12`, the activity, negative = inhibition was 16.2% (inactive).

With `COc1ccc(C(=O)Cn2c(N3CCCCC3)nc3c2c(=O)n(C)c(=O)n3C)cc1OC`, the activity, negative = inhibition is -0.755% (inactive).

For `COc1cc(-c2nn3c(-c4ccccn4)nnc3s2)cc(OC)c1OC`, the activity, negative = inhibition is 1.47% (inactive).

For `Cn1cccc1/C=N/n1cnnc1`, the activity, negative = inhibition is 4.51% (inactive).

With `O=C1CCC(=O)N1CN(C(=O)c1ccco1)c1ccc(Cl)c(Cl)c1`, the activity, negative = inhibition is 11.1% (inactive).

For `O=C1[C@@H]2[C@H](C(=O)N1O)[C@H]1C=C[C@@H]2C1`, the activity, negative = inhibition was 10.4% (inactive).

For `CCC(=O)Nc1cc(-c2nn(C)c(=O)c3ccccc23)ccc1N1CCCCC1`, the activity, negative = inhibition was -6.35% (inactive).

For the compound `COC(=O)c1cc2c(=O)n3cccc(C)c3nc2n(Cc2cccnc2)c1=N`, the activity, negative = inhibition is 15.4% (inactive).

Turning to `O=C(NCCc1ccccc1)/C(=N\O)c1ccccc1`, the activity, negative = inhibition is -3.56% (inactive).

For the compound `Cc1ccc(C(=O)/C=C/Nc2cccc(O)c2)cc1`, the activity, negative = inhibition is -17.8% (inactive).

With `O=C(O)CCCC(=O)N1CCN(C(c2ccccc2)c2ccccc2)CC1`, the activity, negative = inhibition was 0.344% (inactive).

For `CCCCOc1ccccc1/C=c1/sc2nc(-c3oc4ccccc4c3C)nn2c1=O`, the activity, negative = inhibition is -12.5% (inactive).

For the compound `CCOC(=O)C1CCN(C(C)=C2C(=O)c3ccccc3C2=O)CC1`, the activity, negative = inhibition is 1.52% (inactive).

Take `CC(C)C1Cc2c(sc3c2c(=O)n(Cc2ccccc2)c2nncn32)CO1` (stereo not given): the activity, negative = inhibition was -3.52% (inactive).

Turning to `CCOC(=O)c1cc2cc(OC)ccc2[nH]1`, the activity, negative = inhibition was -4.94% (inactive).

Turning to `COc1cccc(/C(O)=C2\C(=O)C(=O)N(c3ccccn3)C2c2ccccc2OC)c1` (stereo not given), the activity, negative = inhibition was 1.49% (inactive).

With `CCOC(=O)c1ccc(NC(=O)CCC(CC)C(=O)O)cc1` (stereo not given), the activity, negative = inhibition was 3.77% (inactive).

Turning to `COC(=O)C(NC(C)=O)(Nc1ccccn1)C(F)(F)F` (stereo not given), the activity, negative = inhibition was 0.0282% (inactive).

Take `O=C1CC(NCc2ccncc2)C(=O)N1c1ccc(Cl)cc1` (stereo not given): the activity, negative = inhibition is -1.32% (inactive).

Turning to `CC(=O)N(Cc1ccccc1)c1ccc(C(=O)O)cc1`, the activity, negative = inhibition was 13.1% (inactive).

Take `CC(=O)OCc1c(COC(C)=O)[n+](=O)c2ccccc2n1[O-]`: the activity, negative = inhibition was 0.487% (inactive).

On to `COc1ccc(C(=O)c2oc3nc(C)cc(C)c3c2N)cc1`, for which the activity, negative = inhibition is -8.18% (inactive).

Turning to `CCN(CC)CCCN1C(=O)C(=O)/C(=C(/O)c2ccc3c(c2)CC(C)O3)C1c1cccnc1` (stereo not given), the activity, negative = inhibition is 9.37% (inactive).

With `O=C1CCCN1c1ccc(S(=O)(=O)NCc2ccco2)cc1`, the activity, negative = inhibition is 2.23% (inactive).

As for `Cc1ccc(N(Cc2cc3ccccc3[nH]c2=O)C(=O)c2ccco2)c(C)c1`, the activity, negative = inhibition is -13% (inactive).

The target in the next test is Glucocorticoid receptor (Homo sapiens) (UniProt P04150). As to the kind of experiment: GR-GFP Redistribution (AID 450). Note: potency is the fitted concentration of half-maximal effect. The conditions noted are these: U2OS GR-GFP nuclear translocation, laser cytometry, 2 h; series mostly up to 20.6 µM.
Chain of Glucocorticoid receptor (Homo sapiens) (P04150 whole entry, looked up): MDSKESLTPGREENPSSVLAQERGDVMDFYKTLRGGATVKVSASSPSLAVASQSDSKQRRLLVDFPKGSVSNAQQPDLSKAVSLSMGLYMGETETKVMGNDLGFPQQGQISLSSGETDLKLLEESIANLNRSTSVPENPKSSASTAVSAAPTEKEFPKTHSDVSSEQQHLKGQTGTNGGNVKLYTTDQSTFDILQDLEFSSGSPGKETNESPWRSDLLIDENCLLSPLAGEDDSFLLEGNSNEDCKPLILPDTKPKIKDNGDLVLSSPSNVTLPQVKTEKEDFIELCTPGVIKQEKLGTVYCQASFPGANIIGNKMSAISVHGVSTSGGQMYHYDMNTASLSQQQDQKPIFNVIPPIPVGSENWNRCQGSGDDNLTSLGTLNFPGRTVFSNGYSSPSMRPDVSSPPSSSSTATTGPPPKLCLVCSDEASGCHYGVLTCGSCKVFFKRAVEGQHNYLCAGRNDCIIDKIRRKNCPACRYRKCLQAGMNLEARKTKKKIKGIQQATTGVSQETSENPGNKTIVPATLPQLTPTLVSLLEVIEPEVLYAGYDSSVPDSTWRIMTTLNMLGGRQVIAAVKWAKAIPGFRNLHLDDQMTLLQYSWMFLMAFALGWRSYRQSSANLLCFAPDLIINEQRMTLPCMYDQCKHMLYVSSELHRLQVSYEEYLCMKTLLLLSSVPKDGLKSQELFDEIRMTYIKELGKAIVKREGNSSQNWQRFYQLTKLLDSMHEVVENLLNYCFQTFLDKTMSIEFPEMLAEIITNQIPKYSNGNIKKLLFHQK
Take `CCCCSc1nnc(-c2ccc(NC(C)=O)cc2)n1C`: the Potency is > 20.6 µM (inactive).

In the case of `S=c1[nH]nc(-c2ccco2)n1Cc1ccccc1`, the Potency is > 20.6 µM (inactive).

With `CCCC(C)n1[nH]c(=O)cc1N` (stereo not given), the Potency is > 20.6 µM (inactive).

`CC(=O)N/C(=N/c1nc(C)cc(C)n1)Nc1ccc(NC(C)=O)cc1`: the Potency is > 20.6 µM (inactive).

As for `CC(NC(=O)Nc1nnc(C(F)(F)F)s1)(C(F)(F)F)C(F)(F)F`, the Potency is > 20.6 µM (inactive).

In the case of `Cc1cc(C)nc(NC2=NCC(=O)N2c2cccc(Cl)c2)n1`, the Potency is > 20.6 µM (inactive).

`COc1cc(C2C(C(C)=O)=C(O)C(=O)N2c2ccc(Br)cn2)ccc1O` (stereo not given): the Potency is > 20.6 µM (inactive).

Regarding `CCn1c(SCC(=O)NCc2ccco2)nnc1-c1ccc(N)cc1`, the Potency is > 20.6 µM (inactive).

For `Cc1cccc(-c2nnc3n2N=C(c2ccc(Br)cc2)CS3)c1`, the Potency was > 20.6 µM (inactive).

As for `C=CCn1c(SCC(=O)c2ccccc2)nnc1-c1ccc2c(c1)OCO2`, the Potency is > 20.6 µM (inactive).

For `NC(=O)C1CCN(C2OC(=O)c3ccccc32)CC1` (stereo not given), the Potency is > 20.6 µM (inactive).

`CCOC(=O)NC(Nc1cc(C)on1)(C(F)(F)F)C(F)(F)F`: the Potency was > 20.6 µM (inactive).

Consider `CCc1nc(NCC(C)C)c(C#N)c2c1COC(C)(C)C2`, for which the Potency was > 20.6 µM (inactive).

As for `CC1CCN(c2ncnc3c2cnn3Cc2ccc(Cl)cc2)CC1`, the Potency is > 20.6 µM (inactive).

Regarding `CCOc1ccccc1C(=O)NCCCCCC(=O)O`, the Potency was > 20.6 µM (inactive).

Turning to `O=C(O)c1cnn2c(C(F)(F)F)cc(-c3ccco3)nc12`, the Potency was > 20.6 µM (inactive).

Consider `COc1ccc(C(=O)Cn2c(N3CCCCC3)nc3c2c(=O)n(C)c(=O)n3C)cc1OC`, for which the Potency is > 20.6 µM (inactive).

On to `COc1cc(-c2nn3c(-c4ccccn4)nnc3s2)cc(OC)c1OC`, for which the Potency is > 20.6 µM (inactive).

Regarding `Cn1cccc1/C=N/n1cnnc1`, the Potency is > 20.6 µM (inactive).

With `O=C1CCC(=O)N1CN(C(=O)c1ccco1)c1ccc(Cl)c(Cl)c1`, the Potency is > 20.6 µM (inactive).

Take `O=C1[C@@H]2[C@H](C(=O)N1O)[C@H]1C=C[C@@H]2C1`: the Potency is > 20.6 µM (inactive).

For `CCC(=O)Nc1cc(-c2nn(C)c(=O)c3ccccc23)ccc1N1CCCCC1`, the Potency was > 20.6 µM (inactive).

As to `COC(=O)c1cc2c(=O)n3cccc(C)c3nc2n(Cc2cccnc2)c1=N`, the Potency was > 20.6 µM (inactive).

For `O=C(NCCc1ccccc1)/C(=N\O)c1ccccc1`, the Potency is > 20.6 µM (inactive).

On to `Cc1ccc(C(=O)/C=C/Nc2cccc(O)c2)cc1`, for which the Potency was > 20.6 µM (inactive).

As to `O=C(O)CCCC(=O)N1CCN(C(c2ccccc2)c2ccccc2)CC1`, the Potency is > 20.6 µM (inactive).

As for `CCCCOc1ccccc1/C=c1/sc2nc(-c3oc4ccccc4c3C)nn2c1=O`, the Potency is > 20.6 µM (inactive).

Take `CCOC(=O)C1CCN(C(C)=C2C(=O)c3ccccc3C2=O)CC1`: the Potency entry is “inactive”.

Consider `CC(C)C1Cc2c(sc3c2c(=O)n(Cc2ccccc2)c2nncn32)CO1` (stereo not given), for which the Potency is > 20.6 µM (inactive).

Turning to `CCOC(=O)c1cc2cc(OC)ccc2[nH]1`, the Potency was > 20.6 µM (inactive).

As for `COc1cccc(/C(O)=C2\C(=O)C(=O)N(c3ccccn3)C2c2ccccc2OC)c1` (stereo not given), the Potency was > 20.6 µM (inactive).

For `CCOC(=O)c1ccc(NC(=O)CCC(CC)C(=O)O)cc1` (stereo not given), the Potency was > 20.6 µM (inactive).

Take `COC(=O)C(NC(C)=O)(Nc1ccccn1)C(F)(F)F` (stereo not given): the Potency is > 20.6 µM (inactive).

As for `O=C1CC(NCc2ccncc2)C(=O)N1c1ccc(Cl)cc1` (stereo not given), the Potency was > 20.6 µM (inactive).

For `CC(=O)N(Cc1ccccc1)c1ccc(C(=O)O)cc1`, the Potency was > 20.6 µM (inactive).

On to `CC(=O)OCc1c(COC(C)=O)[n+](=O)c2ccccc2n1[O-]`, for which the Potency is > 20.6 µM (inactive).

Turning to `COc1ccc(C(=O)c2oc3nc(C)cc(C)c3c2N)cc1`, the Potency was > 20.6 µM (inactive).

For the compound `CCN(CC)CCCN1C(=O)C(=O)/C(=C(/O)c2ccc3c(c2)CC(C)O3)C1c1cccnc1` (stereo not given), the Potency is > 20.6 µM (inactive).

For the compound `O=C1CCCN1c1ccc(S(=O)(=O)NCc2ccco2)cc1`, the Potency is > 20.6 µM (inactive).

As for `Cc1ccc(N(Cc2cc3ccccc3[nH]c2=O)C(=O)c2ccco2)c(C)c1`, the Potency is > 20.6 µM (inactive).
